These results are taken from PubChem BioAssay (Tox21).

For assay [1], the target named is Acetylcholinesterase (Homo sapiens) (UniProt P22303). The experiment in a line: Acetylcholinesterase (AChE) small molecule antagonists: colormetric cell-based qHTS assay (AID 1347395). Also: nearly all actives have a fitted effect of over 30% in size. Also: potency is read from the fitted curve at half-maximal effect. The settings on record: SH-SY5Y cells AChE activity, colorimetric (Ellman); series mostly up to 115 µM. In outline: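 In this cell-based qHTS, attached SH-SY5Y cells were treated with test chemicals for 30 min, after which acetylthiocholine hydrolysis was followed by DTNB colour development over 90 min at 37 C.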
(qHTS replaces the single test concentration by a dilution series.)

The target is the same in assay [2]. The experiment in a line: Acetylcholinesterase (AChE) small molecule antagonists: enzyme-based qHTS assay with human liver microsomes (AID 1347399). Also: nearly all actives have a fitted effect of over 60% in size. The settings on record: Potency: qHTS inhibition; outcome: qHTS inhibition; series mostly up to 115 µM. The gist of the method: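 Recombinant human AChE (50 mU/mL in the enzyme mix) and human liver microsomes (0.25 mg/mL final) were preincubated with compound and NADPH (0.25 mg/mL final) for 30 min at 37 C. Acetylthiocholine/DTNB was then added; thiocholine was read colorimetrically after 10 min at room temperature.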

Assay [3] has the same target. Put plainly: Acetylcholinesterase (AChE) small molecule antagonists: fluorescence cell-based qHTS assay (AID 1347398). Also: nearly all actives have a fitted effect of over 50% in size. Also: potency is read from the fitted curve at half-maximal effect. The settings on record: SH-SY5Y cells; Potency: AChE activity; outcome: AChE activity; series mostly up to 115 µM. The gist of the method: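 Thiocholine generated from acetylthiocholine by SH-SY5Y cell AChE is detected with Thiolite Green (Ex/Em 490/520 nm) after 40 min at room temperature, following 30 min compound pretreatment at 37 C.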

Each structure is given as a SMILES string. Results filed as inconclusive are left out. The source made the active and inactive calls. Calls follow the shape of the full dose curve.

Acetylcholinesterase (Homo sapiens), sequence (P22303 whole entry, looked up): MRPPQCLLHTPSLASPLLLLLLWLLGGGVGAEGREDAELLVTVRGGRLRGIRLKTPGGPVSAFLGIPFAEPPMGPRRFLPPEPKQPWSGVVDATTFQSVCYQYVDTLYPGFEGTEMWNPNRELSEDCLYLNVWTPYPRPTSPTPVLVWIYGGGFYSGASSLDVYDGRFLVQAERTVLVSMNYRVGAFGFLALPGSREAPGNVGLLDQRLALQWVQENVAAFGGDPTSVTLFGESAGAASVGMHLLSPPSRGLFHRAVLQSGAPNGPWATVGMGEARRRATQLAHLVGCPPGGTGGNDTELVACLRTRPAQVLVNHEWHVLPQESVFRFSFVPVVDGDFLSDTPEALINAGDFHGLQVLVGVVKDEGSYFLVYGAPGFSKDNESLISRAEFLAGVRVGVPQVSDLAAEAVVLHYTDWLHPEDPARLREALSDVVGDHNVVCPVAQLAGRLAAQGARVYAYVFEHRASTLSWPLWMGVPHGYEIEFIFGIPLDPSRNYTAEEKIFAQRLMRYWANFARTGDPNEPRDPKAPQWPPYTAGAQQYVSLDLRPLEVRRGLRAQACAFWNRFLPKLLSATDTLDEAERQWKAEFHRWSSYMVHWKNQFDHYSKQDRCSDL

With `Clc1ccc(C(Cn2ccnc2)OCc2c(Cl)cccc2Cl)c(Cl)c1` (configuration not stated), the Potency entry in assay [1] and in assay [2] was “inactive” in each case.
As to `CN1CCN(c2ccccc2/C=C2\SCCN(c3ccc(Cl)c(Cl)c3)C2=O)CC1`, the Potency entry in assay [1] and in assay [2] was “inactive” in each case. Further, in assay [3], the Potency is 39.9 µM (active).
As for `CC(Cc1ccc(O)c(O)c1)C(C)Cc1ccc(O)c(O)c1` (configuration not stated), the Potency entry in assay [1] and in assay [2] was “inactive” each time.
In the case of `O=C(CS(=O)Cc1ccco1)NC/C=C\COc1cc(CN2CCCCC2)ccn1` (configuration not stated), the Potency in assay [1] is 38.9 µM (active). In addition, the Potency result in assay [2] was “inactive”.
In the case of `Nc1ccc(Cl)c([N+](=O)[O-])c1`, the Potency result in assay [1], in assay [3] and in assay [2] was “inactive” each time.
`COc1cc(N)c(Cl)cc1C(=O)NC1CCN(Cc2ccccc2)CC1`: the Potency in assay [1] is 17.4 µM (active). In assay [2], the Potency entry is “inactive”.
As for `CC/C(=C(/c1ccc(O)cc1)c1ccc(OCCN(C)C)cc1)c1ccccc1`, the Potency in assay [1] is 41.7 µM (active). For the same compound, in assay [2], the Potency entry was “inactive”.
Take `CN1CCCC(n2nc(Cc3ccc(Cl)cc3)c3ccccc3c2=O)CC1` (configuration not stated): the Potency was 17.4 µM (active) in assay [1] and 13.8 µM (active) in assay [3]. For the same compound, in assay [2], the Potency entry was “inactive”.
For `N=C(N)S(=O)O`, in that order: “inactive”, “inactive” and “inactive”.
For `COC(=O)CS`, the Potency result in assay [1], in assay [3] and in assay [2] was “inactive” each time.
Take `CCCCCCOC(=O)c1ccccc1O`: the Potency result in assay [1], in assay [3] and in assay [2] was “inactive” each time.
For the compound `CCCCCC/C=C\CCCCCCCC(=O)O`, the Potency entry in assay [1], in assay [3] and in assay [2] was “inactive” in each case.
Consider `COc1c2occc2c(OC)c2c(=O)cc(C)oc12`, for which the Potency result in assay [1], in assay [3] and in assay [2] was “inactive” in each case.
For the compound `CCCCCO`, the Potency result in assay [1], in assay [3] and in assay [2] was “inactive” each time.
With `CCc1cc(SCc2sc(-c3ccc(C(F)(F)F)cc3)nc2CN2CCN(c3ccc(OC)cc3)CC2)ccc1OCC(=O)O`, the Potency entry in assay [1], in assay [3] and in assay [2] was “inactive” in each case.
Regarding `CO[C@@H]1[C@@H](O[C@@H]2O[C@H](C)[C@@H](O[C@H]3C[C@@](C)(O)[C@@H](O)[C@H](C)O3)[C@H](N(C)C)[C@H]2O)[C@@H](CC=O)C[C@@H](C)[C@@H](O[C@@H]2CC[C@H](N(C)C)[C@@H](C)O2)/C=C/C=C/C[C@@H](C)OC(=O)C[C@H]1OC(C)=O`, the Potency result in assay [1] and in assay [2] was “inactive” in each case.
